Compounds with a hit are over-represented: about 14% of the library has one in this group of screens.
NS1 inh – blocks influenza NS1 protein function. Potency, µM (series often up to 46.1 µM), for the others: top-dose activity, positive = more growth. 270,000 tested, 0.4% active; calls by dose curve; note: potency is the fitted concentration of half-maximal effect; actives are rising curves; nearly all actives have a fitted effect of over 50% in size
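S. cerevisiae expressing influenza A NS1, grown in glucose, washed, then diluted 1:100 into pH 6.0 -URA galactose medium with 23 nl compound. Growth recovery read as OD600; NS1-free strain serves as control.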
Shiga inhibitor – inhibitors of Shiga toxin in Vero cells | 290,000 tested, 9.2% active | inhibition, % at 38.7 µM | Vero cells, Shiga toxin protein synthesis inhibition reporter; in the data active = inhibition mostly above about 28%, no sharp cut-off; inactive = mostly below about 43%; note: 0% is about no effect
Giardia FBPA inh – blocks Giardia fructose-bisphosphate aldolase activity; A8B2U2; purified Giardia FBPA; Potency, µM (top dose mostly 59.6 µM), for inactives: at the top dose activity, negative = inhibition, usual class: inhibitors; 290,000 tested, 0.71% active; note: potency is the fitted concentration of half-maximal effect; % is set by controls: 0 for no effect and ±100 for the full control effect; nearly all actives have a fitted effect of over 55% in size
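40 nM FBPA preincubated 10 min at RT with compound (up to 57.5 uM final), then substrate plus GAPDH/TPI/NAD/arsenate coupling and diaphorase/resazurin added. Fluorescence read after 20 min at RT, 525/598 nm.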
CHX counter – affects cycloheximide protein synthesis inhibition readout, counter-screen; cell reporter, cycloheximide protein synthesis inhibition counterscreen; max response, %; 300,000 tested, 12% active; AID 2314; in the data active = max response mostly above about 13%, no sharp cut-off; inactive = mostly below about 14%; note: read at 38.3 µM for the half of the compounds with a filed dose; 0% is about no effect
LmPK inh – blocks Leishmania mexicana pyruvate kinase activity | purified LmPK, Kinase-Glo ATP luminescence, 1 h | Potency, µM (highest dose often 57.5 µM), for the others: at the top dose activity change, negative = inhibition, most hits filed as inhibitors | Q27686 | 290,000 tested, 0.37% active; note: potency is the fitted concentration of half-maximal effect; % is set by controls: 0 for no effect and ±100 for the full control effect
Target sequence (Q27686 whole entry, looked up): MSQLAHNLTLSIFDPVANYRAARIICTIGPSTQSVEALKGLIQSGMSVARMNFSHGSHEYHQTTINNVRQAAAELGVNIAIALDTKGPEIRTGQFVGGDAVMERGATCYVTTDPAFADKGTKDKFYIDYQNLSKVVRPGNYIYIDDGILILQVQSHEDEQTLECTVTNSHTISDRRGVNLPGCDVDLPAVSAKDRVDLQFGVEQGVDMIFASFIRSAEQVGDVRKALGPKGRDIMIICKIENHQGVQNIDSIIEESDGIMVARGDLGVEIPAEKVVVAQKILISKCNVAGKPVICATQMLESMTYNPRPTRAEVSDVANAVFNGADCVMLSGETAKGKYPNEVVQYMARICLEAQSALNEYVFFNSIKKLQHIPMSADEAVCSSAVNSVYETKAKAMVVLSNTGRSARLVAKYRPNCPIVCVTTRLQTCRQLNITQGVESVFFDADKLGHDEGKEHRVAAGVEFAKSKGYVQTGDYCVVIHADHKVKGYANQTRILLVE
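ATP generated from ADP (0.1 mM) and PEP (0.5 mM) by 0.1 nM LmPK over 1 h at room temperature (pH 7.2 imidazole buffer) was detected by coupled luciferase luminescence. Values were normalized to uninhibited and no-enzyme wells.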
* hit, by the source's call; ? = inconclusive; / = not tested or not shown; [ ] = another dose, or the depositor's remark. Unless noted, calls come from the whole dose curve; as a rule, active = well fitted curve in the direction sought with a large enough effect; inconclusive = small, poorly fitted or top-dose-only effect, or another doubt; inactive = no such curve, though single readings can be large; an effect the other way counts as inactive or inconclusive.

SMILES	NS1 inh	Shiga inhibitor	Giardia FBPA inh	CHX counter	LmPK inh
COc1cc(SC)ccc1C(=O)NCCCn1ccnc1	12.1%	-7.1	-5.7%	-1.0	-3.4%
COc1ccc(Oc2ncc3nc(-c4ccc(Cl)cc4)c(=O)n(C[C@H]4CCCO4)c3n2)cc1	/	/	0.0%	/	/
CS(=O)(=O)c1ccc2nc(NC(=O)CN3C(=O)NC4(CCCC4)C3=O)sc2c1	9.5%	-9.9	6.8%	4.8	-3.5%
CCOc1ccc(CNC(=S)N/N=C\c2ccc([N+](=O)[O-])cc2)cc1	4.5%	9.4	-22.6%	11.7*	7.3%
O=C(Nc1cc(Cl)cc(Cl)c1)C1CCCC1	-25.2%	-1.4	-2.3%	-0.4	-7.0%
O=C1NC(c2ccccc2)C(C(=O)c2cccs2)C(O)(C(F)(F)F)N1 (stereo not drawn)	-2.0%	25.2	6.9%	10.2	5.9%
N/C(=N\OC(=O)c1ccc(Cl)cc1)c1nonc1N	-8.3%	78.5*	-2.2%	44.3*	12.6µM*
O=C(Nc1cccc(F)c1)N1CC2(CCN(C(=O)c3cccc(F)c3)CC2)C1	/	/	1.4%	/	/
Cc1cc(C)nc(SCC(=O)c2cc3ccccc3oc2=O)n1	-7.3%	-1.8	-17.2%	8.1	2.6%
CC(=O)c1ccc(Nc2cc(C)nc3c(C)cccc23)cc1	-13.1%	0.4	-0.6%	0.3	3.8%
O=S(=O)(NC(=NCc1ccccc1)c1ccccc1)c1ccccc1	2.9%	-8.9	11.6%	-4.7	0.6%
O=C(Nc1cccc2ccccc12)/C(Cl)=C/c1ccccc1	-6.0%	81.5*	4.3%	41.8*	4.6%
N#Cc1ccc(C[C@H](C(=O)O)N2C(=O)c3ccc(C(=O)O)cc3C2=O)cc1	/	-3.4	7.1%	-5.5	/
CCOC(=O)c1c(C)[nH]c(C(=O)COC(=O)c2ccc(O)cc2O)c1C	4.3%	17.5	-0.5%	18.5*	-14.0%
c1nnc(-c2ccc3c(c2)OCO3)o1	/	20.6	7.2%	7.7	-6.1%
Cc1nc(-c2ccc(C(=O)O)cc2)cs1	-148.5%	15.3	25.7%	1.2	-27.0%
CCCC(C)NC(=O)/C=C/c1cccc([N+](=O)[O-])c1 (stereo not drawn)	-5.5%	-0.6	-0.2%	11.1*	-1.1%
COc1ccc(-c2cc(N)n(S(=O)(=O)c3c(F)c(F)c(F)c(F)c3F)n2)cc1OC	-95.3%	32.9*	16.5%	13.8*	2.1%
BrC(=C\c1ccccc1)/C=N/Nc1nc(N2CCOCC2)nc(N2CCOCC2)n1	-9.0%	-10.0	-0.4%	-2.6	5.5%
O=S(=O)(c1ccccc1)N1CCC2(CCCN(Cc3nccs3)C2)CC1	/	/	-0.4%	/	/
CCn1cnc2cc(NCc3ccc(OC)cc3)ccc21	-6.8%	45.5	-5.7%	27.5	4.4%
O=C(CC(=O)c1ccccc1O)c1cccc(F)c1	-252.2%	55.8*	?	34.2*	-4.2%
O=C(O)CCCC(=O)N1CCCC1	3.5%	-1.6	0.4%	-2.6	4.4%
COc1ccccc1-c1nnc(NC(=O)OCC(C)C)s1	-7.7%	-9.1	-1.0%	-1.8	-0.1%
COc1ccc(-c2nnc(NC(=O)C(C)C)s2)c(OC)c1	3.7%	52.3	-3.2%	20.7*	-7.1%
SMILES	NS1 inh	Shiga inhibitor	Giardia FBPA inh	CHX counter	LmPK inh
Cc1cc(C)cc(NC(=O)C(=O)NCC2CCCO2)c1 (stereo not drawn)	-7.1%	32.5	2.3%	24.8*	-14.1%
C=CCOc1cccc(C2/C(=C(\O)c3ccc4c(c3)OCCO4)C(=O)C(=O)N2Cc2cccnc2)c1 (stereo not drawn)	8.0%	19.4	2.2%	-1.8	0.5%
COc1ccc(C(=O)C2CCCN(C3Cc4ccccc4C3)C2)c(OC)c1 (stereo not drawn)	-0.3%	73.7*	-0.6%	24.1*	-5.8%
CC(C)CCn1c(O)c(N=Nc2ccccn2)c2ccccc21	-25.8%	11.9	-9.5%	5.4	-6.0%
O=C(Nc1ncc([N+](=O)[O-])s1)c1cccs1	-148.4%	26.6*	0.0%	36.7*	14.1µM*
Cc1cc(C)n(CC(C)NC(=O)c2cc(COc3ccc(F)c(F)c3)on2)n1 (stereo not drawn)	-22.5%	28.2*	-7.1%	18.7*	-1.4%
CCOCCOC(=O)c1ccc(NC(=O)C2COc3ccccc3O2)cc1 (stereo not drawn)	-23.6%	37.9	1.0%	22.4*	4.9%
O=C(Nc1cc([N+](=O)[O-])ccc1F)c1cccs1	-23.6%	-4.2	0.3%	-2.5	3.0%
Cc1cc(C(=O)CSc2ncccn2)c(C)n1-c1cccc(F)c1	15.3%	100.3*	-10.8%	86.3*	1.1%
CCOc1ccccc1/C=C/C(=O)c1ccc(Cl)cc1	-11.1%	23.0	0.6%	14.5*	0.0%
CCCCOC(=S)NC(=O)c1sc2ccccc2c1Cl	-37.1%	36.4	-14.4%	21.7	-0.2%
CC(=O)c1ccc(OCc2cc(C(=O)NCCn3nc(C)cc3C)no2)cc1	9.1%	63.2*	/	81.5*	-3.0%
O=C(NC(=S)Nc1ccccc1N1CCCC1)c1cccs1	9.3%	54.6*	-27.1%	50.9*	-0.5%
O=C(Nc1nc2c(F)c(F)c(F)cc2s1)c1ccco1	-16.3%	103.0*	0.6%	29.4*	1.3%
c1ccc2c(c1)Cc1cc(CN3CCOCC3)ccc1-2	4.5%	76.3*	-10.5%	40.9*	-2.1%
Nc1ccc(C(=O)N/N=C/c2cn(Cc3ccc(F)cc3)c3ccccc23)cc1	12.9%	107.2*	4.0%	33.1*	4.5%
S=C(Nc1ccc(Oc2ccccc2)cc1)NC1CCCCCC1	-25.3%	12.6	9.4%	-1.9	2.6%
O=[N+]([O-])c1ccc(OCCCCN2CCc3ccccc3C2)cc1	18.8%	6.7	?	-1.8	-5.9%
O=C(Nc1ccccc1F)C(=O)Nc1cccc2ccccc12	4.8%	/	-4.1%	28.4*	-4.5%
O=C(CSc1nnc(-c2cccs2)o1)N1CCc2ccccc21	-48.1%	-18.2	1.4%	0.6	2.5%
CCOC(=O)Cn1c(=O)c(-c2ccccc2N)nc2ccccc21	-4.5%	-4.3	-1.6%	25.1*	8.5%
O=C(Nc1ccccc1)N(O)c1ccc(Cl)cc1	-72.4%	98.3*	-27.4%	48.7*	-6.3%
O=C(C1=C(O)C(=O)N(CCN2CCOCC2)C1c1ccccc1)c1cccs1 (stereo not drawn)	-16.0%	/	/	/	/
Cc1cc(C)cc(-n2nnc(C(=O)NCc3ccco3)c2N)c1	-2.0%	13.4	-4.6%	8.4	2.8%
CSc1ccc(CNC(=O)Cc2ccc(NC(=O)C3=C(C)OCCS3)cc2)cc1	6.2%	54.7*	0.7%	24.4*	1.7%
SMILES	NS1 inh	Shiga inhibitor	Giardia FBPA inh	CHX counter	LmPK inh
O=c1cc(NCc2ccccc2)nc2ccccn12	0.1%	37.7	-6.8%	16.6*	-2.1%
c1cc2[nH]snc2c2nc(C3CC3)nc12	-87.0%	31.2	?	28.1*	-25.1%
COc1cccc(NC(=O)/C=C/c2ccccc2[N+](=O)[O-])c1	-41.2%	74.2*	-18.6%	61.0*	?
CCC(C)c1ccc(NC(=O)c2cccnc2)cc1 (stereo not drawn)	-2.1%	59.3*	-26.3%	43.3*	-1.1%
CCOC(=O)N1C(=O)[C@](CC)(c2ccccc2)N1C(=O)OCC	-5.8%	9.2	0.1%	19.3*	-5.4%
Cc1cc(C(=O)NC(C)C2CC2)c(Cl)cc1Cl (stereo not drawn)	-0.8%	/	9.3%	0.9	-4.0%
Cc1ccc(-c2nc3cc(NC(=O)C(C)C)ccc3o2)cc1C	-34.6%	94.9*	-5.3%	83.2*	-6.7%

Screening data: PubChem, National Center for Advancing Translational Sciences (NCATS)
